Rpn11 inh – inhibitors of human proteasome Rpn11; O00487; actives 0.59% (n = 360,000); AID 588493; inhibition, % at 20 µM; human 26S proteasome, Ub4-pepOG fluorescence polarization; 20S core pre-blocked with epoxomicin;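 active means inhibition at 20 µM, scaled to each plate's controls, above about 33%, limit read from the data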
Calb FLC – C. albicans growth modulation with fluconazole; growth inhibition, % (test concentration not listed); actives 0.57% (n = 300,000); C. albicans CaCi-2 (fluconazole-resistant clinical isolate) + fluconazole, Alamar Blue growth, 48 h;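 active means growth inhibition above about 58% in most replicates, limit read from the data, passing the limit was not always enough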;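 further: all wells also contain fluconazole at 8 µg/ml as a sub-toxic cotreatment; 0% = median of DMSO wells and 100% = median of geldanamycin control wells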
IDE cell inh – inhibitors of human insulin-degrading enzyme in cells | P14735 | HEK cells, FAbetaB cleavage, fluorescence polarization | inhibition, % at 5.59 µM | actives 0.41% (n = 320,000);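 active means percent inhibition above the average of all tested compounds plus 3 SD, set per screening campaign, cut at about 16% in these data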;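 further: IDE supplied by intact live HEK cells; FP after avidin binding of uncleaved biotin substrate so inhibition keeps polarization high; 0% = DMSO wells and 100% = 60 µM reference IDE inhibitor Ii1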
IDE act – IDE (human) activation, cell-based; P14735; HEK cells, FAbeta-B cleavage, fluorescence polarization; 0% vehicle, 100% cell-free pure enzyme wells; activation, % at 5.96 µM; actives 0.073% (n = 340,000);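 active means activation above the mean of all tested compounds plus 3 SD, set per screening campaign, cut at about 17% in these data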
TPT1 inh – C. albicans TPT1 enzyme inhibition; recombinant caTPT1, FP RNA substrate dephosphorylation; inhibition, % at 5 µM; actives 0.81% (n = 300,000);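 active means inhibition above the mean of all tested compounds plus 3 SD, set per screening campaign, cut at about 24% in these data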;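 further: plate controls were DMSO alone for no effect and ferristatin control at 100 nM for full effect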
Rin1 Abl inh – blocks binding of human Rin1 to Abl; TR-FRET Rin1/Abl binding, biochemical; AID 588664; P00519+Q13671; inhibition, % at 7.35 µM; actives 0.4% (n = 360,000); in the data active means inhibition above about 5%, passing the limit was not always enough
IDE cell inh cf – cellular human IDE inhibition, confirmation | shares compounds with IDE cell inh | AID 435028 | actives 51% (n = 1,200) | HEK cells, FAbetaB cleavage, fluorescence polarization | inhibition, % at 5.59 µM;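 active means mean inhibition across triplicate wells above the cutoff set by the earlier primary insulin-degrading enzyme screen, cut at about 16% in these data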;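 further: 0% = DMSO wells and 100% = 60 µM reference IDE inhibitor Ii1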
HEK cytotox – kills HEK cells in IDE inhibitor counter-screen | shares compounds with IDE cell inh | HEK293 cytotoxicity, ATP luminescence | inhibition, % at 5.59 µM | actives 28% (n = 1,200) | AID 449730; in the data active means inhibition above about 22%;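 further: 0% = vehicle wells and 100% = reference cytotoxic drug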
Rpn11 inh conf – Rpn11 inhibition confirmation, single concentration. shares compounds with Rpn11 inh. purified human 26S proteasome, Ub4-pepOG fluorescence polarization; proteasome pretreated with epoxomicin. inhibition, % at 20 µM. actives 29% (n = 1,900). AID 602318
MMP-2 counter – MMP-2 (human) inhibition counter-screen; AID 602330; actives 4% (n = 1,900); shares compounds with Rpn11 inh; recombinant MMP-2, FRET peptide cleavage fluorescence; inhibition, % at 20 µM;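 further: human MMP-2 activated beforehand with APMA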
Target sequence (P08253 whole entry, looked up): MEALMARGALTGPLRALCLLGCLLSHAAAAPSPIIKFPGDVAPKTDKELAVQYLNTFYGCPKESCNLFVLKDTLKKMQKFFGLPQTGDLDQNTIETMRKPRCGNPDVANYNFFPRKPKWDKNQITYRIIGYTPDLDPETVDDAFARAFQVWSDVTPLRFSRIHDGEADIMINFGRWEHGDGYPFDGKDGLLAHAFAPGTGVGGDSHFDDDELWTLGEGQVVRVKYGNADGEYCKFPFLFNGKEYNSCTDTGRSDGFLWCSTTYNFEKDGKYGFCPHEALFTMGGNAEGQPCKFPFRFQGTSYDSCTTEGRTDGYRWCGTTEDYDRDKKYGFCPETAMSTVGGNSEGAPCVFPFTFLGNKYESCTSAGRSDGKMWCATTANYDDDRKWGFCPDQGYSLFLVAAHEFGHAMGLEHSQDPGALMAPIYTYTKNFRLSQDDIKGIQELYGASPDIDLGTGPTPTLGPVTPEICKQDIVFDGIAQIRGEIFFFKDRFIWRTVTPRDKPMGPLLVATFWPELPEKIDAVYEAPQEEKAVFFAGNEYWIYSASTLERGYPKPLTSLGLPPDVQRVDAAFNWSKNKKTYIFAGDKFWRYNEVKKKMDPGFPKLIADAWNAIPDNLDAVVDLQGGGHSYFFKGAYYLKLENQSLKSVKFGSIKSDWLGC
Thrombin FP – thrombin (bovine) inhibition counter-screen; shares compounds with Rpn11 inh; bovine thrombin cleavage of Ub4-pepOG, fluorescence polarization; inhibition, % at 20 µM; actives 13% (n = 1,900); AID 602333;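 active means mean inhibition at least 40% at 20 µM, or signal 3 deviations below plate average, so some actives read negative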;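 further: plate controls were thrombin with DMSO for no effect and buffer wells lacking thrombin for full effect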
Rin1-Abl confirm – Rin1-Abl interaction inhibition confirmation. actives 49% (n = 1,300). TR-FRET Rin1-Abl binding, purified proteins. inhibition, % at 7.35 µM. shares compounds with Rin1 Abl inh; in the data active means inhibition above about 6.5%
GFP quench – quenches GFP fluorescence, counter-screen for Rin1-Abl inhibitors. inhibitors/quenchers counterscreen. inhibition, % at 6.75 µM. shares compounds with Rin1 Abl inh. actives 8.5% (n = 1,300); in the data active means inhibition above about 6.5%;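 further: ABL1-eGFP fusion protein alone without its partner RIN1-SBP; 0% = protein with vehicle and 100% = wells lacking protein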
GFP quench dose – quenches GFP in dose response, Rin1-Abl counter-screen. shares compounds with Rin1 Abl inh. GFP fluorescence interference/quenching counterscreen. IC50, µM. 230 tested, under 10 active; call rule not given here;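 further: ABL1-eGFP fusion protein alone without its RIN1 binding partner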
The depositor's hits bear a star; x = no result given; + = active, no number. An excerpt weighted towards active compounds, which were near 2.3% of everything screened. Unless noted, no stated cut-off is given here; in the data, active means inhibition above about 40%; inactive means the rest.

SMILES | Rpn11 inh | Calb FLC | IDE cell inh | IDE act | TPT1 inh | Rin1 Abl inh | IDE cell inh cf | HEK cytotox | Rpn11 inh conf | MMP-2 counter | Thrombin FP | others
O=C(O)c1cccc(C(=O)O)c1Br | -6 | 0 | 4 | 2 | -3 | 1 | x | x | x | x | x
N=c1c(S(=O)(=O)c2ccccc2)cc2c(=O)n3ccccc3nc2n1C1CCCC1 | 78* | 21 | 7 | 4 | 6 | -2 | x | x | -13 | -44 | -13
CCN(C(=O)C1CCCN(c2ncnc3c2nc2n3CCCCC2)C1)c1cccc(Cl)c1 (stereo not drawn) | -1 | -7 | 5 | 4 | 3 | 5 | x | x | x | x | x
CCOC(=O)C1=C(O)/C(=C/c2ccc(-c3ccccc3C(=O)O)o2)SC1=Nc1ccc(OC)cc1 | 52* | x | x | 0 | x | -2 | x | x | 60* | 12 | 41*
CCC1=NN2C(=N)/C(=C/c3c(C)nn(-c4ccccc4)c3Cl)C(=O)N=C2S1 | 0 | -17 | 6 | 1 | 2 | -3 | x | x | x | x | x
COC(=O)c1sc(N2C(=O)C(O)=C(C(=O)c3ccc(C)o3)C2c2ccc(F)cc2)nc1C (stereo not drawn) | 54* | 54 | 2 | -4 | 26* | 2 | x | x | 16 | 14 | -3
O=C(NNC1=Nc2cccc3cccc1c23)c1ccccc1Br | 53* | 1 | 16* | -9 | -1 | -2 | 5 | 19 | 1 | -21 | 4
CNc1cncc(-c2ccc(OC)cc2OC)n1 | 0 | x | x | x | x | -2 | x | x | x | x | x
COc1ccc2[nH]c(C(=O)NCCCN3CCCC3=O)c(C)c2c1 | 2 | 8 | 6 | 4 | 1 | -1 | x | x | x | x | x
COc1cc(CNC(=O)c2ccccc2NC(=O)C2=C(C)OCCS2)cc(OC)c1OC | 2 | 0 | 5 | 5 | -3 | 2 | x | x | x | x | x
COc1cc(/C=C2\SC(=Nc3ccc(O)cc3)NC2=O)cc(OC)c1O | 45* | 12 | 128* | -65 | 17 | 0 | 152* | 19 | 5 | 0 | 8
COc1ccc(/C=C2\SC(=N)N(c3nccs3)C2=O)cc1OC | 21 | 3 | 0 | 2 | 7 | -1 | x | x | x | x | x
Cc1cccc(NC(=O)c2sc3nc(-c4ccccc4)cn3c2C)n1 | 55* | -18 | 17* | -11 | 18 | 2 | 11 | 29* | 9 | -29 | -7
COc1ccc2[nH]c3c(=O)n(/N=C/c4ccc(OC)c(CN5CCCC5)c4)c(C)nc3c2c1 | 91* | 8 | 17* | -9 | 3 | -1 | 5 | 13 | 90* | -54 | -4
CCN(CC)c1ccc2nc3c4ccccc4c(=O)cc-3oc2c1 | x | -8 | x | x | x | x | x | x | x | x | x
Cc1ccc(S(=O)(=O)c2c(N)n(CCN3CCOCC3)c3nc4ccccc4nc23)cc1C | 3 | -2 | -1 | -3 | -2 | -2 | x | x | x | x | x
O=C(O)c1ccc(N2C(=O)CSC2=S)cc1 | -6 | 4 | 12 | -1 | -3 | -1 | x | x | x | x | x
Cc1cc(C)nc(NC(C)(C)C(=O)O)n1 | 71* | 17 | 3 | 6 | -2 | 2 | x | x | -9 | 3 | -5
Cc1cccc(C)c1NC(=O)CCCCCC1NC(=O)NC1C (stereo not drawn) | 0 | -6 | 22* | -42 | -1 | 82* | 1 | 7 | x | x | x | Rin1-Abl confirm=91*;GFP quench=0;GFP quench dose=>68
CC(=O)c1cccc(NC(=O)c2cccc3c(-c4cccc(C(N)=O)c4)coc23)c1 | + | x | x | x | x | -5 | x | x | 31 | -25 | 57*
COc1ccc(Cl)cc1NC(=O)CCCNC(=O)c1ccc(Cl)cc1 | 137* | -3 | -1 | 4 | -5 | 4 | x | x | 7 | -1 | 3
CCOC(=O)C1CCCN(C(=O)CCCn2nnnc2CN2CCOCC2)C1 (stereo not drawn) | 0 | -13 | x | 2 | x | 2 | x | x | x | x | x
CC(C)CN(C(=O)c1ccc(F)cc1F)c1c(N)n(CC(C)C)c(=O)[nH]c1=O | -1 | -4 | 5 | -2 | 0 | 1 | x | x | x | x | x
COc1ccc(C)cc1N1CC(C(=O)OCc2nc(N)nc(Nc3ccccc3C)n2)CC1=O (stereo not drawn) | -14 | x | x | -1 | x | -3 | x | x | x | x | x
COc1cc(C=C(c2nc3ccccc3s2)c2nc3ccccc3s2)ccc1O | 61* | -5 | 27* | -44 | 11 | 0 | 59* | 13 | 5 | -28 | 4
SMILES | Rpn11 inh | Calb FLC | IDE cell inh | IDE act | TPT1 inh | Rin1 Abl inh | IDE cell inh cf | HEK cytotox | Rpn11 inh conf | MMP-2 counter | Thrombin FP | others
Cc1ccc(C(=O)CSc2nc(-c3ccccc3)ccc2C#N)cc1 | x | -23 | 3 | -2 | 24 | 0 | x | x | x | x | x
O=c1[nH]c(Nc2ccccc2)cc2ccccc12 | -14 | 17 | 19* | -17 | 21 | 5.6* | 0 | 12 | x | x | x | Rin1-Abl confirm=2;GFP quench=-2
O=C(NCCc1ccccc1)c1cnc2ccccc2n1 | -1 | -3 | -2 | 3 | 4 | 1 | x | x | x | x | x
CN1CCCNc2nc3ccccc3nc21 | 46* | 2 | 1 | 9 | 9 | -4 | x | x | -3 | -49 | -8
COCCCn1c(SCC(=O)Nc2ccc(C(C)=O)cc2)nc2ccccc2c1=O | 0 | 10 | 2 | 4 | 5 | 10* | x | x | x | x | x | Rin1-Abl confirm=7.4*;GFP quench=1
COc1cc(/C=C/c2nc3ccccc3s2)cc(OC)c1O | 47* | 11 | 142* | -101 | 16 | 0 | 103* | 16 | 4 | -19 | 10
O=C(N/N=C/c1ccc([N+](=O)[O-])cc1)c1cc2ccccc2o1 | 1 | -15 | -3 | 5 | -3 | 1 | x | x | x | x | x

Source: PubChem BioAssay
